# Sampled rows, rich in hits. Any-hit rate of the full collection: about 2.4%.
# Pol eta inh-1: DNA polymerase eta (human) inhibition. recombinant Pol eta, fluorescent DNA replication assay. Q9Y253. Potency, µM (top dose mostly 114 µM), hits mostly inhibitors. AID 588591. 390,000 tested, 1.2% active
#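 Pol eta (10 nM) was preincubated with compounds for 15 min at room temperature, after which fluorescent replication substrate (50 nM final) was added to start the reaction. Fluorescence was read kinetically at 0 and 10 min.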
# WRN helicase inh-1: blocks human WRN helicase. Potency, µM (series often up to 114 µM), usual class: inhibitors. Q14191. WRN helicase unwinding, fluorescent forked duplex, kinetic. 360,000 tested, 0.46% active; note: nearly all actives have a fitted effect of over 55% in size
#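 Enzyme (20 nM final) and test compound sit together 15 min at room temperature before substrate addition. Substrate is a single-forked duplex oligonucleotide (100 nM) labelled with fluorophore and quencher, with 2 mM ATP; helicase unwinding raises red fluorescence, read kinetically.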
# Pol kappa inh-1: inhibitors of human DNA polymerase kappa; Q9UBT6; purified Pol kappa, fluorescent DNA synthesis assay, 10 min; Potency, µM (top dose mostly 107 µM), usual class: inhibitors; 400,000 tested, 0.53% active
#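 Enzyme at 10 nM met test compounds for 15 min at room temperature. Substrate addition (50 nM final) began the reaction, which was monitored by fluorescence at 0 and 10 min.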
# Pol beta inh: blocks human DNA polymerase beta activity. Potency, µM (doses to about 114 µM), hits mostly inhibitors. Pol beta primer extension/strand displacement, fluorescence kinetic. 340,000 tested, 1.3% active. P06746
#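 Pol beta (10 nM) was preincubated with compound for 15 min at room temperature. The reaction was then started with 50 nM substrate and read immediately and after a further 10 min at room temperature.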
# FEN1 inh-1: blocks human flap endonuclease 1 | Recombinant FEN1 flap cleavage, fluorescence, 15 min | Potency, µM (doses to about 114 µM), usual class: inhibitors | 390,000 tested, 0.35% active; note: nearly all actives have a fitted effect of over 65% in size
# Target sequence (P39748 whole entry, looked up): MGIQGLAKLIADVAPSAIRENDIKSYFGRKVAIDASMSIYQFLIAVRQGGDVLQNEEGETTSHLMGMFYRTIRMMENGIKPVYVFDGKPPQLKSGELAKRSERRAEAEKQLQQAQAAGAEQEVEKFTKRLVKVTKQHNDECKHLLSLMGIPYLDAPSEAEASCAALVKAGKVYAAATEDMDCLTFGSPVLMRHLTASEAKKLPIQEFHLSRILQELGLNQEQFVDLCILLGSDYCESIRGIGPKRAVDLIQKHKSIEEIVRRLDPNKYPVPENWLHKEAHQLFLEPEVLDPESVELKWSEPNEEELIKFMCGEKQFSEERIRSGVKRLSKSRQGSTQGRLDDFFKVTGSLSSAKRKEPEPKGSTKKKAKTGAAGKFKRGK
#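 Nuclease activity of 10 nM FEN1 was measured after 15 min of room-temperature exposure to titrated compounds, by adding 50 nM flap substrate and reading plates at 0 and 15 min.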
# POLI inh: blocks human DNA polymerase iota activity; Q9UNA4; Pol iota fluorescent replication assay, 10 min; Potency, µM (series often up to 115 µM), actives largely listed as inhibitors; 390,000 tested, 1% active; AID 588590
#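 Fluorescent replication assay read twice, at 0 min and 10 min after adding 50 nM (final) substrate. Enzyme (10 nM) and compounds were first incubated 15 min at room temperature; enzyme-free buffer wells were negative controls.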
# Pol kappa inh-2: confirmation of human DNA polymerase kappa inhibitors; shares compounds with Pol eta inh-1; purified Pol-kappa, fluorescent strand-displacement substrate; Potency, µM, actives largely listed as inhibitors; 920 tested, 76% active; AID 720501
# Pol eta inh-2: Pol eta (human) inhibition, cherry-pick confirmation. shares compounds with Pol eta inh-1. Pol eta primer extension, TAMRA/BHQ fluorescence, 10 min. Potency, µM, hits mostly inhibitors. 2,600 tested, 64% active
# FEN1 inh-2: confirmation of human FEN1 inhibitors; shares compounds with FEN1 inh-1; FEN1 flap cleavage, TAMRA/BHQ2 fluorogenic DNA substrate; Potency, µM, actives largely listed as inhibitors; 880 tested, 79% active; AID 720498; note: nearly all actives have a fitted effect of over 60% in size
# WRN helicase inh-2: WRN helicase inhibition, cherry-pick retest; Potency, µM (highest dose often 57.1 µM), most hits filed as inhibitors; shares compounds with WRN helicase inh-1; WRN helicase DNA unwinding, fluorescence kinetic; 610 tested, 63% active; note: nearly all actives have a fitted effect of over 65% in size
# TO displacement: DNA binding via thiazole orange displacement. shares compounds with WRN helicase inh-1. thiazole orange DNA binding displacement, fluorescence. Potency, µM (doses to about 57.1 µM), usual class: inhibitors. 610 tested, 10% active. AID 720499;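 note: drop in dye fluorescence marks compound binding to DNA; nearly all actives have a fitted effect of over 60% in size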
# BLM helicase inh: counter-screen for WRN helicase inhibitors: human BLM helicase inhibition. shares compounds with WRN helicase inh-1. Recombinant BLM helicase DNA unwinding, red fluorescence. Potency, µM (doses to about 57.1 µM), hits mostly inhibitors. 610 tested, 60% active. AID 720503; note: nearly all actives have a fitted effect of over 60% in size
# Hits are given with their value; - = inactive; ? = inconclusive; . = no result given; [ ] = dose if it differs, or a comment. Calls come from the whole dose curve; as a rule, active = well fitted curve in the direction sought with a large enough effect; inconclusive = small, poorly fitted or top-dose-only effect, or another doubt; inactive = no such curve, though single readings can be large; an effect the other way counts as inactive or inconclusive.
SMILES,Pol eta inh-1,WRN helicase inh-1,Pol kappa inh-1,Pol beta inh,FEN1 inh-1,POLI inh,Pol eta inh-2,WRN helicase inh-2,TO displacement,BLM helicase inh,others
COCCn1c(=NC(=O)c2ccc3c(c2)OCCO3)sc2cc(S(N)(=O)=O)ccc21,-,-[11.6 µM],-,-,-,?,.,.,.,.,FEN1 inh-2=?
O=C(Cn1c(SCC(=O)Nc2ccc(F)cc2)nc2ccccc21)NCc1ccccc1Cl,-,.,-,-,-,-,.,.,.,.,
COc1cc(/C=C2/C(=O)c3cccc([N+](=O)[O-])c3C2=O)c(Br)cc1O,25µM,4.2µM,-,40µM,?,25µM,48,?,?,?,
Cc1ccc(-c2csc(NC(=O)/C=C/c3ccco3)c2C(=O)O)cc1,28µM,40µM,50µM,28µM,-,?,?,?,-,?,
CCc1ccc([C@@H]2CC=C(C(=O)O)[C@H](c3ccccc3)N2S(=O)(=O)c2ccc(C)cc2)cc1,-,-,-,.,-,-,.,.,.,.,
CCN(CC)CCCNC(=O)c1cc2c(-c3cccc(OC)c3)nn(C)c2s1,-,-,-,-,?,-,.,.,.,.,FEN1 inh-2=?
O=C(OC[C@H]1O[C@@H](OC(=O)c2cc(O)c(O)c(OC(=O)c3cc(O)c(O)c(O)c3)c2)[C@H](OC(=O)c2cc(O)c(O)c(OC(=O)c3cc(O)c(O)c(O)c3)c2)[C@@H](OC(=O)c2cc(O)c(O)c(OC(=O)c3cc(O)c(O)c(O)c3)c2)[C@@H]1OC(=O)c1cc(O)c(O)c(OC(=O)c2cc(O)c(O)c(O)c2)c1)c1cc(O)c(O)c(OC(=O)c2cc(O)c(O)c(O)c2)c1,.,.,-,.,-,-,.,.,.,.,
COc1ccc(/C=N/NC(=O)c2ccccc2OC)cc1COc1ccccc1[N+](=O)[O-],-,?,-,?,-,-,.,?,-,-,
C/C(=N/NC(=O)c1cc2ccccc2cc1O)C1C(=O)c2ccccc2C1=O,14µM,45µM,?,?,50µM,32µM,?,15µM,3.4µM,15µM,FEN1 inh-2=60
CCN(CC)c1ccc(/C=C2/C(=O)c3ccc(C(=O)O)cc3C2=O)cc1,3.5µM,35µM,79µM,?,?,18µM,38,24µM,-,?,Pol kappa inh-2=7.5
Cc1c(NC(=O)C(C)OC(=O)c2ccc([N+](=O)[O-])s2)c(=O)n(-c2ccccc2)n1C (configuration not stated),50µM,-[11.6 µM],?,10µM,-,?,?,.,.,.,FEN1 inh-2=6
O=C(O)CCCN1C(=O)/C(=C\c2ccco2)SC1=S,20µM,?,11µM,20µM,32µM,7.1µM,48,?,-,?,Pol kappa inh-2=42
Nc1cc2c(cc1[N+](=O)[O-])OCCO2,-,-,-,-,-,-,.,.,.,.,
CCOC(=O)c1sc(NC(=O)c2ccc3nc[nH]c3c2)nc1C,?,?,-,?,-,?,?,.,.,.,
O=C(O)CCCNc1cc(N2CCN(C3CCCCC3)CC2)c2noc3c2c1C(=O)c1ccccc1-3,-,.,?,20µM,?,?,?,6.8µM,-,6.1µM,FEN1 inh-2=?
O=C(CCS(=O)(=O)c1ccc(Br)cc1)Nc1ccc(Cl)c(C(F)(F)F)c1,?,.,-,-,-,-,?,.,.,.,Pol kappa inh-2=19
O=C(NC(=S)Nc1ccc(NC(=O)c2cccs2)cc1)c1ccco1,-,-,-,-,-,-,.,.,.,.,
COc1ccc(-n2c(=O)c3ccccc3c3ccccc3c2=O)cc1,-,?,-,-,-,-,.,.,.,.,
Cc1ccc(-c2ccc(/C=C3\C(=O)ON=C3c3ccccc3)o2)c([N+](=O)[O-])c1,28µM,40µM,-,-,-,32µM,85,22µM,?,22µM,Pol kappa inh-2=?
O=C(ONc1ccc(N=NC(=O)c2ccccc2O)cc1)c1ccccc1,50µM,?,-,-,-,-,?,22µM,27µM,14µM,
COc1ccc(-c2c(C(F)(F)F)[nH]n3c(=O)cc(-c4ccccc4)nc23)cc1,89µM,-,-,-,-,-,?,.,.,.,
N#Cc1c(SCC(=O)Nc2ccc(C(F)(F)F)cc2)sc2c(O)cc(=O)[nH]c12,-,-,-,-,-,-,.,.,.,.,
Nc1ccc(S(=O)(=O)c2cc(O)c3ccccc3c2O)cc1,40µM,28µM,-,.,?,?,?,24µM,24µM,22µM,Pol kappa inh-2=84
CCOC(=O)c1cn2ccc(C)cc2n1,-,-,-,?,-,-,.,.,.,.,
CCOC(=O)c1c(-n2cnnn2)sc2c1CCCC2,-,-,-,-,-,-,.,.,.,.,
SMILES,Pol eta inh-1,WRN helicase inh-1,Pol kappa inh-1,Pol beta inh,FEN1 inh-1,POLI inh,Pol eta inh-2,WRN helicase inh-2,TO displacement,BLM helicase inh,others
O=C(O)COc1ccccc1/C=C1\SC(=S)N(NC(=O)c2ccccc2O)C1=O,32µM,?,32µM,.,?,7.1µM,?,?,-,-,Pol kappa inh-2=7.5
COc1ccc(NC(=O)C2Cc3c(-c4ccc(NC(C)=O)cc4)ccnc3O2)cn1 (configuration not stated),.,-,.,.,.,.,.,.,.,.,
CC(=O)NN1C(=O)/C(=C/c2ccc(Br)o2)SC1=S,4µM,50µM,7.9µM,?,40µM,2.5µM,?,-,-,-,
O=[N+]([O-])c1c(Nc2ccc(O)cc2)cc(Cl)c2nonc12,50µM,?,-,-,?,3.5µM,?,?,34µM,?,
CCOC(=O)c1ccc(NC(=O)Nc2ccc3snnc3c2)cc1,-,.,-,-,-,-,.,.,.,.,
CCCN1C(=O)/C(=C\C=C2\N(CC)c3ccccc3C2(C)C)SC1=S,?,4.2µM,-,-,?,?,.,14µM,-,11µM,Pol kappa inh-2=53
CC(=O)C1CCC2C3CC=C4CC(SC(=N)N)CCC4(C)C3CCC12C (configuration not stated),-,-,-,.,?,-,.,.,.,.,FEN1 inh-2=?
Cc1cc(NC(=O)c2cc([N+](=O)[O-])cc([N+](=O)[O-])c2)no1,-,-,-,-,-,-,.,.,.,.,
O=C(c1ccccc1)c1ccc2nc(-c3ccco3)c(-c3ccco3)nc2c1,13µM,16µM,25µM,8.9µM,?,4µM,?,15µM,24µM,8.6µM,Pol kappa inh-2=?
O=[n+]1c2c(n([O-])c3cc(F)c(N4CCCC4)cc31)CCC2,?,?,?,.,-,?,?,.,.,.,
COc1cccc(/C=C2/NC(=O)NC2=O)c1OCC(=O)Nc1ccccc1,-,-,-,-,-,-,.,.,.,.,
Cc1ccc(-c2nc(C(=O)NCCCN(C)C)cc3c2[nH]c2ccccc23)cc1,-,-,-,?,?,?,.,.,.,.,FEN1 inh-2=37.9
O=C(Nc1ccc(S(=O)(=O)O)cc1)c1ccc2c(c1)S(=O)(=O)c1ccccc1C2=O,28µM,-,-,.,45µM,-,67,.,.,.,FEN1 inh-2=76
CCOC(=O)c1nn(-c2ccccc2C)c(=O)c2c(N)scc12,-,?,-,-,-,?,.,?,-,?,
Cc1ccc2c(c1)-c1cc(C)nn1C(c1cc(Br)ccc1O)N2 (configuration not stated),-,.,-,-,-,-,.,.,.,.,
